ANO1 block – blocks the mouse calcium-activated chloride channel TMEM16A. normalized B-score (activity score, 25-100; higher = stronger inhibition) at 10 µM. HEK293 TMEM16A/YFP iodide influx fluorescence, ionomycin. hit rate 1.2% among 310,000;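 active means ratio plate-corrected score three or more library SD toward inhibition, starting fluorescence score within five deviations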;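 further: score derived from kinetic fluorescence span divided by baseline fluorescence per well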
Rce1 inhib – yeast Ras-converting enzyme inhibition; yeast membranes, quenched prenylated peptide cleavage fluorescence; calls only; hit rate 0.27% among 290,000; AID 2563;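 active means fall in fluorescence gain of 50% or more versus controls, with final raw signal at or below 3038400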;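 further: plate controls were neutral control wells for no effect and wells lacking membranes for full effect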
TMEM16A act – mouse TMEM16A channel activation, primary screen; B-score at 10 µM; HEK293 TMEM16A/YFP-H148Q/I152L, iodide quench fluorescence; stronger effect = lower value; AID 623877; hit rate 0.3% among 340,000;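 active means fluorescence-ratio B-score plate-corrected deviation score at least 3 library SD below zero, with starting fluorescence score within 5 deviations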;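 further: channel opened by trigger with iodide after compound preincubation; score built on the fluorescence ratio of max minus min over baseline; more negative score means more quench and so TMEM16A activation or potentiation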
Kir21 inh – inhibitors of mouse Kir2.1 inward-rectifier potassium channel. AID 1672. HEK293-Kir2.1, FluxOR thallium flux fluorescence; stronger effect = lower value. B-score at 10 µM. hit rate 0.85% among 310,000;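 active means fluorescence ratio B-score at or below minus 3 SD of library scores, with starting-brightness B-score within 2 SD, cut at about -4.2 in these data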;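 further: channel flux triggered by added potassium and thallium sulfate stimulus; B-score of peak minus minimum fluorescence over baseline after thallium stimulus; more negative B-score means stronger Kir2.1 block with less thallium influx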
CHT PAM – human CHT allosteric activation. Q9GZV3. CHT-expressing cells, membrane potential dye, choline EC20; stronger effect = higher value; LV-AA mutant CHT in HEK293 cells. B-score at 10 µM. hit rate 0.49% among 310,000. AID 488977;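 active means initial fluorescence not abnormally high and integrated response B-score, plate-corrected, over 3 SD above library mean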
Target sequence (Q9GZV3 whole entry, looked up): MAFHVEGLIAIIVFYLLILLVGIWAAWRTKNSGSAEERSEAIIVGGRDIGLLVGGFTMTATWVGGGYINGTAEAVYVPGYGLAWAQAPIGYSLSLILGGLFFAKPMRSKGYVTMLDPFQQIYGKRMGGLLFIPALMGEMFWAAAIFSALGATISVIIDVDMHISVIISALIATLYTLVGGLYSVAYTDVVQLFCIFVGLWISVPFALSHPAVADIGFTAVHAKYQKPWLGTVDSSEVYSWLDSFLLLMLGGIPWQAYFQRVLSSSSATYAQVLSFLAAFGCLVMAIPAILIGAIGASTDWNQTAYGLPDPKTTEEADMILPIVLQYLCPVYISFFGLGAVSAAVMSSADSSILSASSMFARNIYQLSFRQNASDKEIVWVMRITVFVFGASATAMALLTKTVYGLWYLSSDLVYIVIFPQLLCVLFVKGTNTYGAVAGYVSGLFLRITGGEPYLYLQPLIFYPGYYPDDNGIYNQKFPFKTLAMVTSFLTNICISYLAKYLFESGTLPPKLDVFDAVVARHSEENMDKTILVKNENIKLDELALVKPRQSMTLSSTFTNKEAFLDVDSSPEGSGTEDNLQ
CHT block – inhibits the human high affinity choline transporter; Q9GZV3; hit rate 0.86% among 310,000; CHT-expressing cells, membrane potential dye, choline response; stronger effect = lower value; B-score at 10 µM; AID 488975;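 active means B-score over 3 SD under the library average, and starting fluorescence ratio not unusually high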;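 further: choline stimulus applied at its EC90 after an EC20 pre-addition; B-score computed on integrated fluorescence ratio after choline addition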
Numbers without * were called inactive; i = inactive; nt = not tested or not shown; + = active, no number; ! = repeats disagree. Shown are actives, neighbours in structure and some others; about 3.2% of the full set was active somewhere.

SMILES | ANO1 block | Rce1 inhib | TMEM16A act | Kir21 inh | CHT PAM | CHT block
CCCCNC(=S)Nc1ccccc1Cc1ccccc1 | i | i | i | -4.74* | i | i
CC1(C)Cc2c(ccc3ccccc23)C(=O)N1 | i | i | i | 0.88 | i | i
Cc1ccc([C@@H]2CC=C(C(=O)O)[C@H](c3ccccc3F)N2S(=O)(=O)c2ccc(C)cc2)cc1 | i | nt | -23.9* | nt | i | i
CCOC(=O)/C=C/C(=O)Nc1ccc(S(=O)(=O)Nc2nccs2)cc1 | i | i | i | -0.48 | i | i
CC(C)(C)OC(=O)NCCCCCNC(=O)c1[nH]cnc1C(=O)Nc1ccon1 | nt | nt | i | nt | nt | nt
CCCC(c1nnnn1CCC(C)C)N1CCC(C(N)=O)CC1 (stereo not drawn) | i | i | nt | 0.73 | i | i
O=C1ON=C(c2cccc([N+](=O)[O-])c2)/C1=C/c1ccc(O)cc1 | i | i | i | -6.76* | i | i
CCOc1ccccc1N1CCN(CC(=O)NCCc2ccc(S(N)(=O)=O)cc2)CC1 | i | i | -5.45* | -1.17 | i | i
COc1ccc(-c2ccc3oc(-c4ccc(OC)cc4)c(-c4ccc(OC)cc4)c3c2)cc1 | i | + | i | -1.87 | i | i
COCCNC(=O)c1csc(Nc2cccc3ccccc23)n1 | i | i | i | 1.18 | i | i
O=C(CCCN1C(=O)/C(=C\c2cccs2)SC1=S)NNC(=O)c1ccncc1 | i | i | i | 0.32 | i | i
COc1ccc(C(C)=O)cc1COC(=O)c1cc(C)oc1C | i | i | -11.2* | -0.07 | i | i
Cc1ccc([N+](=O)[O-])cc1NC(=O)CN1CCC(C)CC1 | i | i | i | -0.81 | i | i
O=c1[nH]cnc(O)c1C(c1cccc([N+](=O)[O-])c1)c1c(O)nc[nH]c1=O | i | i | i | -0.01 | i | i
CCOP(=O)(OCC)C(NC(=O)Nc1ccccc1)c1ccccc1 (stereo not drawn) | i | i | i | 0.71 | i | i
CCn1cc(C(=O)NCCN(C)C)c(=O)c2cc(F)c(N3CCN(C)CC3)cc21 | i | + | i | -0.02 | i | i
CC(C)Oc1ccc2c3c(c(=O)oc2c1)CCC3 | i | i | i | 1.7 | i | i
CCOC(=O)C(C)On1c(-c2ccc(Cl)cc2)nc2ccc([N+](=O)[O-])cc21 (stereo not drawn) | 100* | i | i | 0.57 | i | i
O=C(O)/C=C/c1ccc(O)cc1 | i | + | i | 0.82 | i | i
CCN(C(=O)CSc1nc(C)nc2sc(C)c(C)c12)c1ccc(F)cc1 | nt | nt | -41.3* | nt | nt | nt
CC1(C)CC[C@]2(C(=O)n3ccnc3)CC[C@]3(C)[C@H](C(=O)C=C4[C@@]5(C)C=C(C#N)C(=O)C(C)(C)[C@@H]5CC[C@]43C)[C@@H]2C1 | nt | nt | -15.5* | nt | nt | nt
COc1ccc(/C=C/C(=O)NC(=S)NN2CCCCC2c2cccnc2)cc1OC (stereo not drawn) | i | i | -4.63* | -0.02 | i | i
COc1ccc(C(=O)NC(=S)Nc2cccc3ncccc23)cc1[N+](=O)[O-] | i | i | i | 0.24 | i | i
COC(=O)c1sc(S(=O)(=O)NCc2ccccc2)c(C(=O)OC)c1C | i | i | i | -5.18* | i | i
CCOc1ccc2ccccc2c1CNCCc1ccc(S(N)(=O)=O)cc1 | i | i | i | -4.36* | i | i
SMILES | ANO1 block | Rce1 inhib | TMEM16A act | Kir21 inh | CHT PAM | CHT block
CCC(Cc1ccccc1)NS(=O)(=O)c1csc(C(N)=O)c1 (stereo not drawn) | i | i | i | -0.65 | i | i
CN(c1ccc(C(=O)NCCCn2ccnc2)cc1)S(C)(=O)=O | i | i | i | -1.38 | i | i
COc1ccc(N(C)C(=O)Cc2c(C(=O)O)[nH]c3ccccc23)cc1 | i | i | i | 0.09 | i | i
Cc1nnn(-c2nonc2N)c1C(=O)N/N=C/c1cccc2ccccc12 | i | + | i | 1.11 | i | i
OCCN1CCN(CC#CCn2c3ccccc3c3ccccc32)CC1 | i | i | i | -4.07 | i | i
O=C(O)c1cccc(NC(=S)NC(NC(=O)c2ccco2)C(Cl)(Cl)Cl)c1 (stereo not drawn) | i | i | i | 0.93 | i | i
CCN(CC)C(=O)CSc1nc2ccc(NC(=O)CSc3nnc(N)s3)cc2s1 | i | i | i | 1.39 | i | i
Cc1ccc(S(=O)(=O)N2CCOCC2)cc1C(=O)Nc1cc(S(=O)(=O)N2CCCCC2)ccc1O | nt | nt | i | nt | nt | nt
CC(=O)/C(=C/c1ccccc1)C(=O)Nc1ccccc1C | i | i | i | -5.54* | i | i
NS(=O)(=O)c1ccc(NC(=O)/C=C/c2cn(-c3ccccc3)nc2-c2cccc(Cl)c2)cc1 | i | + | i | 2.61 | i | i
O=C(c1cccc(N2C(=O)C3C4C=CC(C4)C3C2=O)c1)N1CCN(c2ccccc2Cl)CC1 (stereo not drawn) | i | i | i | 0.62 | i | i
O=C(Nc1cccc(N2C(=O)C=CC2=O)c1)c1cccs1 | i | i | i | -5.94* | i | i
COc1ccc(Cn2c(=O)oc3ccc(C)cc32)cc1OC | i | i | i | -4.23* | i | i
CCc1cccc(CC)c1C(O)c1cccnc1 (stereo not drawn) | i | i | i | -4.62* | i | i
COc1ccc(CC(=O)Nc2ccccc2Oc2ccccc2)cc1 | i | i | nt | -3.72 | i | -6.19*
Cc1ccc(C(C)C)cc1S(=O)(=O)NCc1ccccn1 | i | i | i | -5.83* | i | i
COc1ccc(-c2cc3nc(C)c(CCC(=O)N4CCN(c5ccccn5)CC4)c(C)n3n2)c(OC)c1 | i | + | i | 0.65 | i | i
Cc1nnc(SCC(=O)NNC(=O)c2ccccc2)n1Cc1ccccc1 | nt | nt | i | nt | nt | nt
CC1CC(C)CN(S(=O)(=O)CCNC(=O)c2ccccc2)C1 (stereo not drawn) | i | i | i | -1.14 | i | i
COC(=O)CN1C(=O)COc2ccc(S(=O)(=O)NCc3ccccc3)cc21 | i | i | i | -0.57 | i | i
Cc1csc(NC(=O)c2ccc(Cl)nc2)n1 | i | i | i | -0.59 | i | i
C=CCCN(Cc1ccccc1)S(=O)(=O)c1cc(Br)ccc1Br | nt | nt | i | nt | nt | nt
Cc1cc(C(=O)COc2cccnc2[N+](=O)[O-])c(C)n1Cc1cccs1 | i | i | i | -0.12 | i | i
